# Assay outcomes from PubChem.
# Sampled rows, rich in hits. Any-hit rate of the full collection: about 0.49%.
# IDH1 R132H inh: inhibitors of human mutant IDH1 R132H | IDH1-R132H enzyme, NADPH consumption, diaphorase/resazurin fluorescence | Potency, µM (titrated, usually from 76.6 µM), actives largely listed as inhibitors | actives 0.093% (n = 390,000) | AID 602179 | O75874; also: nearly all actives have a fitted effect of over 65% in size
# Target sequence (O75874 whole entry R132H, stated change not applied): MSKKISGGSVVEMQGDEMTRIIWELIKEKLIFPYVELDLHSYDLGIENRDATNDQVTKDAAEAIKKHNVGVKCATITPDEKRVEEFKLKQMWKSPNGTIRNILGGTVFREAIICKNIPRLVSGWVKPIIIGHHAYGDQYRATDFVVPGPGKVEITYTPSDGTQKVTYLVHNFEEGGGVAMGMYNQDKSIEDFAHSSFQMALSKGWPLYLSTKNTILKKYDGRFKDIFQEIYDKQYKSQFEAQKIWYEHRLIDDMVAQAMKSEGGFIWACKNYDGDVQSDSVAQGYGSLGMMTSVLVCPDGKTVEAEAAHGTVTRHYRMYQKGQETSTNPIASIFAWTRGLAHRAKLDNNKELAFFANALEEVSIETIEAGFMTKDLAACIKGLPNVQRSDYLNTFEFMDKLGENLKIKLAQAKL
#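 IDH1-R132H (0.5 ug/mL) preincubated 30 min with compound, then NADPH (0.016 mM) and alpha-KG (2 mM) added; 80 min at RT, pH 7.5. Remaining NADPH coupled via diaphorase/resazurin to fluorescence (540/590 nm); concentration-response curves normalized to no-enzyme control.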
# Vif-A3G inh: blocks the Vif interaction with human APOBEC3G. Q9HC16. actives 0.076% (n = 410,000). AID 602310. Potency, µM (titrated, usually from 46.1 µM), most hits filed as inhibitors. HeLa A3G-eYFP + Vif (tagged APOBEC3G with the HIV-1 protein that degrades it), YFP fluorescence, overnight; also: nearly all actives have a fitted effect of over 60% in size
#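 HeLa cells stably expressing Vif and C-terminally eYFP-tagged A3G, seeded overnight at 37 deg C, then exposed to compound by pintool overnight at 37 deg C. Rise in yellow fluorescence (Ex 488/Em 500-530, Acumen) marks blocked Vif-driven A3G degradation.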
# PGK inhibitor: inhibitors of T. brucei phosphoglycerate kinase; P07378; PGK/GAPDH coupled, Kinase-Glo luminescence, 60 min; Potency, µM (doses to about 57.5 µM), usual class: inhibitors; actives 0.043% (n = 380,000); AID 602233; also: nearly all actives have a fitted effect of over 60% in size
#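 Recombinant glycosomal PGK reaction used 1,3-bisphosphoglycerate generated in-well by GAPDH (100nM final) in 100mM TEA pH 7.6, 5mM MgCl2, 0.01% Tween-20. After 60 minutes at room temperature, ATP was read by Kinase-Glo Plus luminescence end-point.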
# LDHA block: blocks human lactate dehydrogenase A. activity change, % (values are at about 110 or 230 µM). AID 1347041. actives 0.15% (n = 480,000). P00338. purified LDHA, NADH/diaphorase-resazurin fluorescence; stronger effect = lower value; in the data active = activity change below about -30%; inconclusive = mostly about -25% to -30%
#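 Enzyme activity of human lactate dehydrogenase 5 (2 nM; 0.06 mM NADH, 0.2 mM pyruvate, 5 min, RT) is measured via a resazurin/diaphorase fluorescence readout of residual NADH.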
# Vif-APOBEC3F blk: inhibitors of Vif-A3F interaction; HeLa A3F-eYFP + Vif (tagged APOBEC3F with the HIV-1 protein that degrades it), YFP fluorescence increase; Potency, µM (series often up to 46.1 µM); actives 0.2% (n = 390,000); AID 602313; also: nearly all actives have a fitted effect of over 65% in size
#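 HeLa cells stably expressing Vif plus C-terminally eYFP-tagged A3F were seeded, incubated overnight at 37 deg C, dosed with compound, incubated overnight again at 37 deg C. Yellow fluorescence (Ex 488/Em 500-530) reported blocked Vif-mediated A3F-eYFP degradation.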
# Pin1 inh: inhibitors of human Pin1 | Q13526 | Pin1 FP peptide displacement, HiFluor488, 10 min | Potency, µM (doses to about 115 µM), actives largely listed as inhibitors | actives 0.009% (n = 390,000) | AID 504891; active = well fitted inhibition curve with a large enough effect in the polarisation, with a control signal flat, not every such curve was filed as active; inconclusive = small, poorly fitted or top-dose-only effect, or effect the other way, or a change in a side signal; inactive = no such curve, though single readings can be large or run the other way; the % refers to the polarisation
# Target sequence (Q13526 whole entry, looked up): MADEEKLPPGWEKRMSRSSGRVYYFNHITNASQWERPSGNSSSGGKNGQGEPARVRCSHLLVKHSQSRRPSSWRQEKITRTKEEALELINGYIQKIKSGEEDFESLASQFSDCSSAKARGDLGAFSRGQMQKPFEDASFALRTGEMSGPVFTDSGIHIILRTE
# Hits are given with their value; n = inactive; u = inconclusive; x = no result given. Unless noted, calls follow the shape of the dose curve; as a rule, active = well fitted curve in the direction sought with a large enough effect; inconclusive = small, poorly fitted or top-dose-only effect, or another doubt; inactive = no such curve, though single readings can be large; an effect the other way counts as inactive or inconclusive.
SMILES,IDH1 R132H inh,Vif-A3G inh,PGK inhibitor,LDHA block,Vif-APOBEC3F blk,Pin1 inh
COc1cc(OC)c(Nc2nc3ccccc3nc2NS(=O)(=O)c2ccccc2)cc1Cl,x,x,x,n,x,x
Cc1cc(C)n(-c2nc3ccccc3nc2N2CCN(S(=O)(=O)c3ccc(C)c(C)c3)CC2)n1,x,x,x,-30,x,x
N#Cc1ccccc1NC(=O)CSc1nc(-c2ccccc2)cc(C(F)(F)F)c1C#N,n,n,n,n,11µM,u
CC(C)NC(=S)NCc1cccc(Cl)c1,x,x,x,n,x,x
Nc1c(C(=O)Nc2ccccc2)sc2nc(N3CCOCC3)c3c(c12)CCCC3,n,n,n,n,n,x
Cc1coc(NC(=O)CSc2nc(-c3ccncc3)cc(C(F)(F)F)c2C#N)n1,n,u,n,n,11µM,u
CCCCOc1ccc(/C=N/NC(=S)Nc2cc(C)ccc2C)cc1,n,n,n,n,n,u
O=C(CSc1ccc(-c2nc3ccccc3[nH]2)cn1)Nc1ccc(S(=O)(=O)N2CCCC2)cc1,n,n,n,n,n,n
COc1ccccc1N1N=C(c2ccc([N+](=O)[O-])cc2)CC1c1ccccc1 (configuration not stated),n,2.5µM,n,n,n,u
CCOC(=O)c1cnc2c(C)cccc2c1Nc1ccccc1OCC,x,x,x,-35,x,x
Cc1noc(C)c1COc1cccc(C(=O)OCC(=O)N2CC(=O)Nc3ccccc32)c1,n,2.8µM,n,n,n,n
CCCOC(=O)/C(=C\c1ccc([N+](=O)[O-])o1)NC(=O)c1ccccc1,n,u,n,n,7.08µM,n
Cc1ccc(OC(C)C(=O)N2CC(C)CC(C)C2)cc1 (configuration not stated),x,x,x,n,x,x
CC(C)c1ccc2oc(-c3ccc(N)cc3O)nc2c1,x,x,x,n,x,x
CCc1nc2ccccc2c(=O)n1NC(=O)c1c(O)c2ccccc2n(CC)c1=O,n,n,n,-39.7,n,n
c1ccc(N=NC2=NN(c3ccccc3)CS2)cc1,n,n,n,n,4µM,x
O=C(Nc1ccc(Cl)cc1)Nc1cccnc1,n,n,x,-34,n,n
COc1cc(/C=C(/C(=O)c2cccs2)c2nc3ccccc3[nH]2)ccc1O,n,10µM,n,n,n,n
CC(=O)c1ccccc1NC(=O)c1ccccc1-c1ccccc1,x,x,x,n,x,x
O=C(c1ccc([N+](=O)[O-])o1)N1CCc2ccccc21,n,n,n,n,n,n
CC(NC(=O)CSCC(N)=O)c1ccc(Cl)s1 (configuration not stated),x,x,x,n,x,x
Nc1c(C(=O)c2ccc(Cl)cc2)sc2nc3c(cc12)CCC3,n,n,n,n,25.1µM,n
Nc1c(C(=O)Nc2nccs2)sc2nc(-c3cccs3)cc(C(F)(F)F)c12,n,8.9µM,n,n,u,u
O=C(NCC(c1cccs1)N1CCOCC1)c1cc(=O)c2cc(Br)ccc2o1 (configuration not stated),x,x,x,-31,x,x
O=C(O)c1cc(Br)ccc1NS(=O)(=O)c1cccc2nsnc12,n,n,n,-47,n,n
SMILES,IDH1 R132H inh,Vif-A3G inh,PGK inhibitor,LDHA block,Vif-APOBEC3F blk,Pin1 inh
COc1ccc2c(c1)CCCN2C(=O)c1cc2ccc(Cl)cc2nc1C,x,x,x,n,x,x
CN(C)CCCNC(=O)COc1ccc(-c2nn(C)c(=O)c3ccccc23)cc1,x,x,x,n,x,x
Cc1cc(=O)oc2cc(OCC(=O)N3CC(C)OC(C)C3)ccc12 (configuration not stated),n,n,n,n,n,n
CCOc1cc(/C=C(\C#N)C(=O)Nc2cccc(C(=O)O)c2)ccc1OCc1ccccc1Cl,33µM,n,n,n,n,u
Cn1nnnc1SCCNCc1cc(Br)ccc1OCc1ccccc1Cl,n,n,n,n,13µM,n
CCNc1ccc(Br)cc(C(=O)/C=C/c2ccc3c(c2)OCO3)c1=O,n,n,n,n,12.6µM,n
CC(C)CCNc1nc2c(c(=O)[nH]c(=O)n2C)n1C(C)C,x,x,x,n,x,x
Cc1cccc(NC(=O)CC23CC4CC(CC(C4)C2)C3)c1C,x,x,x,n,x,x
CCCCNc1c(-c2ccc(SC(C)CC)cc2)nc2cnccn12 (configuration not stated),n,u,n,n,10µM,u
CCC(C)(C)C(=O)Nc1cc([N+](=O)[O-])ccc1Cl,n,n,n,n,n,n
CN(C)c1ccc(/C=C2\SC(N3CCCCC3)=NC2=O)cc1,n,u,n,n,22.4µM,u
COc1cc(/C=C/[N+](=O)[O-])ccc1OCc1cccc(C(=O)O)c1,n,u,u,n,n,28µM
Cc1nnc(NC(=O)c2sc3nc(-c4cccs4)cc(C(F)(F)F)c3c2N)s1,n,u,n,n,7.1µM,u
Cc1nc(NCc2ccccc2)sc1C(=O)N1CCC(C(N)=O)CC1,x,x,x,n,x,x
CC1=CC(C)(C)N2C(=O)C3(C(C#N)=C(N)OC4=C3C(=O)CCC4)c3c(C)c(C)cc1c32 (configuration not stated),n,n,n,n,n,n
CCN(c1ccccc1)S(=O)(=O)c1ccc(OC)c(NC(=O)CNC)c1,n,n,n,n,n,n
CCN(CC)c1ccc(/C=C/c2ccccn2)cc1,x,3.2µM,x,x,x,x
Cc1cccc(NC(NC(=O)c2cccc(C)c2)C(Cl)(Cl)Cl)c1 (configuration not stated),x,x,x,n,x,x
CCn1c(C)[n+](CCCS(=O)(=O)[O-])c2cc(Cl)c(Cl)cc21,n,n,n,-46.1,n,n
CCCN1CCN(CC2=C(C(=O)OC)C(c3ccc(C)cc3)NC(=O)N2)CC1 (configuration not stated),x,x,x,n,x,x
CCCNC(=O)C1CCN(C(=O)CCc2c(C)[nH]c(C(=O)OCC)c2C)CC1,x,x,x,n,x,x
Cc1cc(C(F)(F)F)c2c(N)c(C(=O)Nc3c(Cl)cccc3Cl)sc2n1,n,n,n,n,n,n
CCC(=O)Nc1cc(C)ccc1NC(=O)c1cccs1,x,x,x,-31.2,x,x
CCCCCCCCn1c2c(c(=N)c3ccccc31)CCC2,n,n,n,n,n,n
CN(C)c1ccc(/C=N/OC(=O)Nc2ccccc2)cc1,n,n,n,n,n,n
SMILES,IDH1 R132H inh,Vif-A3G inh,PGK inhibitor,LDHA block,Vif-APOBEC3F blk,Pin1 inh
Cc1ccc(/C=C/C(=O)Nc2ccc([N+](=O)[O-])cc2)o1,n,n,n,n,n,n
COC(=O)c1c(C)[nH]c(-c2ccc(F)cc2OC)c1C1C(=O)Nc2ccc(F)cc21 (configuration not stated),x,x,x,n,x,x
CCC(C)C(N)C1=NC(C(=O)N[C@@H](CC(C)C)C(=O)N[C@H](CCC(=O)[O-])C(=O)N[C@H](C(=O)N[C@H]2CCCCNC(=O)[C@H](CC(N)=O)NC(=O)[C@@H](CC(=O)[O-])NC(=O)[C@H](Cc3cnc[nH]3)NC(=O)[C@@H](Cc3ccccc3)NC(=O)[C@H]([C@@H](C)CC)NC(=O)[C@@H](CCCN)NC2=O)[C@@H](C)CC)CS1.[Zn+2] (some centres not stated),31.6µM,n,28.2µM,n,n,20µM
COc1cccc(C(C(=O)NC2CCCCC2)N(C(=O)c2ccco2)c2ccc(-n3cnnn3)c(C)c2)c1 (configuration not stated),n,n,n,n,n,n
CCCOC(=O)c1ccc(Nc2nc(C(=O)OCC)nc3ccccc23)cc1,x,x,x,-33.8,x,x
CC(=O)c1cc(NC(=O)c2ccc(C)cc2)c(=O)oc1/C=C/N(C)C,n,13µM,n,n,13µM,u
O=S(=O)(O)c1cc(O)c(N=Nc2ccc(O)cc2O)c2ccccc12,n,n,25µM,n,n,x
Cn1nnnc1SCCNCc1ccccc1OCc1ccccc1Cl,n,n,n,n,n,n
